# Reference: PubChem BioAssay (NCATS)
# “And” between values parts separate entries of the source, which are not always exact repeats. Identical values can stand only once. Inconclusive results are not listed. The source made the active and inactive calls. Unless noted, calls follow the shape of the dose curve; as a rule, active = well fitted curve in either direction with a large enough effect (not every such curve was filed as active); inconclusive = small, poorly fitted or top-dose-only effect, or another doubt; inactive = flat fitted curve, though single readings scatter.
# Experiments:
# [1] = AP1 Signaling Pathway (AID 357);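 also: ME-180 reporter cells stimulated with EGF at its EC50 level; % is scaled to controls: 0 for no effect and ±100 for the full control effect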
# Method in brief: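 Titration-series screen for positive or negative modulators of EC50 EGF-induced signaling in ME-180 cells carrying an AP-1-driven beta-lactamase reporter. After 5 hours at 37 degrees Celsius, CCF4 460nm/530nm emission ratio gave %Activity; AC50 values derived.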
# [2] = NFAT Signaling Pathway (AID 444); conditions: Jurkat NFAT-bla M1, carbachol, beta-lactamase ratio, 5 h;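 also: carbachol stimulus at about its EC50 of 1 µM final; % is scaled to controls: 0 for no effect and ±100 for the full control effect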
# Method in brief: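 Read-out: CCF4 FRET ratio (460 nm/530 nm) after 1 h RT dye loading, used for %activity and AC50 from titration series. Cells: Jurkat NFAT-β-lactamase/M1 line, treated with compound plus 1 uM carbachol for 5 h, 37 °C.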
# [3] = Stat Signaling Pathway (AID 446);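 also: ME-180 cervical cancer cells given 40 pM IL-6 alongside compound; SIE-controlled beta-lactamase reporter measured as 460/530 nm FRET emission ratio; % is scaled to controls: 0 for no effect and ±100 for the full control effect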
# Method in brief: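 Normalization used AC90 stimulation (300 pM IL-6) and AC90 inhibition (125 nM pan-JAK inhibitor at 40 pM IL-6). The underlying signal is SIE-driven beta-lactamase in ME-180 cells after 5 h IL-6 exposure with compound.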
# [4] = target: Glucocorticoid receptor (Homo sapiens) (UniProt P04150); test: GR-GFP Redistribution (AID 450;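 active = compounds whose dose series gives a full or clear partial fitted curve of increased nuclear translocation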; also: potency is read from the fitted curve at half-maximal effect); conditions: U2OS GR-GFP nuclear translocation, laser cytometry, 2 h
# Sequence of Glucocorticoid receptor (Homo sapiens) (P04150 whole entry, looked up, the tested form may be a part): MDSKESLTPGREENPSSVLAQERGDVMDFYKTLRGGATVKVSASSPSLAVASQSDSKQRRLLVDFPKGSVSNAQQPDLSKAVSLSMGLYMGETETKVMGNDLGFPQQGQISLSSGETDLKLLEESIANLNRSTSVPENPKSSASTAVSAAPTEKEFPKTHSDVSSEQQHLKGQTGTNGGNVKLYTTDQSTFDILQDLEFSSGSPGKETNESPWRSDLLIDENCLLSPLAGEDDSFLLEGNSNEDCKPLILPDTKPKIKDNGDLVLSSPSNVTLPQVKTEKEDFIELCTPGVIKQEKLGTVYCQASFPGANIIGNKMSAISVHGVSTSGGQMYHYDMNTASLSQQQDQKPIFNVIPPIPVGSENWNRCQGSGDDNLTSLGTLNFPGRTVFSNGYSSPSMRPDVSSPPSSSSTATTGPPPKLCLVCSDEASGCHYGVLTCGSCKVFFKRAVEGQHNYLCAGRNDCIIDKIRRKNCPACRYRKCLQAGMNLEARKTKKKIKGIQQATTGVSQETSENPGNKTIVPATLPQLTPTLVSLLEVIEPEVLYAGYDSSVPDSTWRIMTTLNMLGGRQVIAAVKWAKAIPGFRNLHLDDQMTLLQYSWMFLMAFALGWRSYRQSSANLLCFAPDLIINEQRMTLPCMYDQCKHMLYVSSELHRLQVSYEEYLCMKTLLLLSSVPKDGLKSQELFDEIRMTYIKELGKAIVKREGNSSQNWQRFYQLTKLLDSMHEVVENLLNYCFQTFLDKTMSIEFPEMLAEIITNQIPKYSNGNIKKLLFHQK
# [5] = target: Glucocorticoid receptor (Homo sapiens) (UniProt P04150); test: GR-EFC Redistribution (AID 451; calls by dose curve; also: potency is read from the fitted curve at half-maximal effect); conditions: CHO-K1 GR-EFC translocation, beta-gal luminescence, 2 h
# Method in brief: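 Translocation of GR-ED fusion to nuclear EA restores b-gal, read by luminescence after 1 h room-temperature detection. Engineered CHO-K1 biosensor cells, 1,000/well, exposed 2 h at 37 C to titrations up to 46 uM final.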
# [6] = target: Mitogen-activated protein kinase 10 (Mus musculus) (UniProt Q61831); test: JNK3 AlphaScreen Assay (AID 530);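 also: kinase came from lysate of stimulated human HepG2 cells; signal reports phosphorylation of biotinylated GST-cJun 1-79 at Ser73 with 10 µM ATP; % is scaled to controls: 0 for no effect and ±100 for the full control effect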
# Method in brief: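 qHTS titrations with 15 min compound pre-incubation before adding ATP (10 uM final). Read-out: AlphaScreen of Ser73-phosphorylated biotin-GST-cJun using HepG2 lysate JNK3 activated by IL-1β and TNFα.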
# [7] = target: 3',5'-cyclic-AMP phosphodiesterase 4B (Homo sapiens) (UniProt Q07343); test: qHTS Assay for Inhibitors of PDE-IV (AID 607; active = well fitted activation curve with a large enough effect in the main read-out, with a control signal flat, not every such curve was filed as active; also: % of control where 0% means no effect)
# Sequence of 3',5'-cyclic-AMP phosphodiesterase 4B (Homo sapiens) (Q07343 whole entry, looked up): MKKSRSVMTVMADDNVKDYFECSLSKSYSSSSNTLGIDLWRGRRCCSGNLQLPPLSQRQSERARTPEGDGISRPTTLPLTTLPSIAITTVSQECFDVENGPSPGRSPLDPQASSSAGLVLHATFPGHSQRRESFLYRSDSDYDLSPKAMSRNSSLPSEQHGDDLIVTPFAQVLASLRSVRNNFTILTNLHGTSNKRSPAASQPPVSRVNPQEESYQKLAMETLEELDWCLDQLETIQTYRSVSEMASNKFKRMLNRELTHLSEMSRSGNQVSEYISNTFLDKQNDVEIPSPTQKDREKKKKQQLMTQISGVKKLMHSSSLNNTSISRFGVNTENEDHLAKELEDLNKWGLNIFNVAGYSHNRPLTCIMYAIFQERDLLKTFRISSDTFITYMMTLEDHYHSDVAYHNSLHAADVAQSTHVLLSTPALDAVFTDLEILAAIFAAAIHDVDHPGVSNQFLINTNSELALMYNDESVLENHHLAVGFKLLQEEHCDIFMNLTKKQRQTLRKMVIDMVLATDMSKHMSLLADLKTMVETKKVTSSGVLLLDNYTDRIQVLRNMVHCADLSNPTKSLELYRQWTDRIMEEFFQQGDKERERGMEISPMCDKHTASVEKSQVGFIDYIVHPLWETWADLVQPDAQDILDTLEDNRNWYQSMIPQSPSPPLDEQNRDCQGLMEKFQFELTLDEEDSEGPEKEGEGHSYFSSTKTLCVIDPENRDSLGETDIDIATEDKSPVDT
# Method in brief: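 HEK293 ACTOne cells with CNG channel (1000/well), endogenous PDE4; membrane potential dye, compounds up to 22.9 uM final. Fluorescence Ex 535/Em 590; RO 20-1724 (100 uM final) as reference.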
# [8] = qHTS Assay for Lipid Storage Modulators (AID 1519; calls by dose curve); conditions: Drosophila S3 cells, BODIPY lipid droplet/cell ratio, laser cytometry, cells loaded with oleic acid
# Method in brief: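 Cells seeded at 5,000 per well were treated with compounds over a concentration series and loaded with oleic acid (400 uM, as added). Lipid droplet fluorescence (488 nm excitation, 500-530 nm channel) was read by laser-scanning cytometry and normalized to 20 uM Triacsin C.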
# [9] = target: Ubiquitin carboxyl-terminal hydrolase 1 (Homo sapiens) (UniProt O94782); test: Inhibitors of USP1/UAF1: Pilot qHTS (AID 504865; active = well fitted curve in the direction sought with a large enough effect; an effect the other way counts as inactive or inconclusive;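 also: rhodamine fluorescence freed from ubiquitin-rhodamine substrate followed over time; top concentration of the series differs between compounds; % is scaled to controls: 0 for no effect and ±100 for the full control effect; nearly all actives have a fitted effect of over 35% in size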)
# Sequence of Ubiquitin carboxyl-terminal hydrolase 1 (Homo sapiens) (O94782 whole entry, looked up): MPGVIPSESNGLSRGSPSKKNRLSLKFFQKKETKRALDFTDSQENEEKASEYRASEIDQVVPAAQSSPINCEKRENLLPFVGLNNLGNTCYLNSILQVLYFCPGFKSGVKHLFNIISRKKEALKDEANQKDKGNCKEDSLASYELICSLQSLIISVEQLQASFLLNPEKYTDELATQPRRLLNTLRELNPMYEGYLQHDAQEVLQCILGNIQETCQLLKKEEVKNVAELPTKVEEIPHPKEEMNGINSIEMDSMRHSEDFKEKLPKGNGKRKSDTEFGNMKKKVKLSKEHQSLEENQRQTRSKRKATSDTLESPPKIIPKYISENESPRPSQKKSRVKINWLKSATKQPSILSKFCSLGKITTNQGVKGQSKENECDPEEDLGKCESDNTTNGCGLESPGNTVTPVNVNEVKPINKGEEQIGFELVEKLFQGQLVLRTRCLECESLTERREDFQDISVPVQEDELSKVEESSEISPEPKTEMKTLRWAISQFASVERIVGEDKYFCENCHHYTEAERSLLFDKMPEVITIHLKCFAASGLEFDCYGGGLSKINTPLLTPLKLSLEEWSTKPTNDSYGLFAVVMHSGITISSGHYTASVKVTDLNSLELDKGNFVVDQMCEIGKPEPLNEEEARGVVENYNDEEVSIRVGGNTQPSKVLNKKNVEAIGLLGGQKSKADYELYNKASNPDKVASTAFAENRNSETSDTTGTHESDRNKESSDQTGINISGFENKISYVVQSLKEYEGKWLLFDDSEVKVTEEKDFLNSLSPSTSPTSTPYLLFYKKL
# Method in brief: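 1nM USP1/UAF1 + cpd, 15 min RT; start w/ Ub-Rho 150nM final; kinetic FL 480/540 nm, 6 reads q60 s. Buffer 50mM HEPES pH 7.8, 0.5mM EDTA, 1mM TCEP, 0.01% Tween-20, 0.1 mg/ml BSA.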
# [10] = target: Cytochrome P450 1A2 (Homo sapiens) (UniProt P05177); test: p450-cyp1a2 (AID 410; calls by dose curve;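 also: -100% = full effect of reference inhibitor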)
# Sequence of Cytochrome P450 1A2 (Homo sapiens) (P05177 whole entry, looked up): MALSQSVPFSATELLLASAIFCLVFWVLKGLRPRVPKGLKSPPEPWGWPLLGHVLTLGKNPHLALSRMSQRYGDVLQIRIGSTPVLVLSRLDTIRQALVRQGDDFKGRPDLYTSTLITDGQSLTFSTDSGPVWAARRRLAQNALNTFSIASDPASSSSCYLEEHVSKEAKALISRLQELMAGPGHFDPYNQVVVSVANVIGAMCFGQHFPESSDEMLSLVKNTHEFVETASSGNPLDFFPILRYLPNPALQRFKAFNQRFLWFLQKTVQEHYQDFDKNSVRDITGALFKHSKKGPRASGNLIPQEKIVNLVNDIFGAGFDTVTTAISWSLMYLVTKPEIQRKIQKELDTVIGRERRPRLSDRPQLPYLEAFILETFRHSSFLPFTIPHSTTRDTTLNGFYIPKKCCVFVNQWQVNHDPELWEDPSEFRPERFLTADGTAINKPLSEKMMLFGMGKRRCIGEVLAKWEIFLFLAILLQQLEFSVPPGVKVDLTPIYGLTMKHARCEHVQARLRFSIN
# Method in brief: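 Luminescent demethylation readout: Luciferin-ME (100uM, equal to Km) turned over by 20nM CYP1A2 for 60 min at room temperature after NADPH regeneration addition, following 10 min compound preincubation. Normalization used 57 uM furafylline as full inhibition.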
# [11] = target: ATP-dependent 6-phosphofructokinase (Trypanosoma brucei brucei) (UniProt O15648); test: qHTS Assay to Find Inhibitors of T. brucei phosphofructokinase: hit validation (AID 492961; active = well fitted curve in the direction sought with a large enough effect; an effect the other way counts as inactive or inconclusive)
# Sequence of ATP-dependent 6-phosphofructokinase (Trypanosoma brucei brucei) (O15648 whole entry, looked up): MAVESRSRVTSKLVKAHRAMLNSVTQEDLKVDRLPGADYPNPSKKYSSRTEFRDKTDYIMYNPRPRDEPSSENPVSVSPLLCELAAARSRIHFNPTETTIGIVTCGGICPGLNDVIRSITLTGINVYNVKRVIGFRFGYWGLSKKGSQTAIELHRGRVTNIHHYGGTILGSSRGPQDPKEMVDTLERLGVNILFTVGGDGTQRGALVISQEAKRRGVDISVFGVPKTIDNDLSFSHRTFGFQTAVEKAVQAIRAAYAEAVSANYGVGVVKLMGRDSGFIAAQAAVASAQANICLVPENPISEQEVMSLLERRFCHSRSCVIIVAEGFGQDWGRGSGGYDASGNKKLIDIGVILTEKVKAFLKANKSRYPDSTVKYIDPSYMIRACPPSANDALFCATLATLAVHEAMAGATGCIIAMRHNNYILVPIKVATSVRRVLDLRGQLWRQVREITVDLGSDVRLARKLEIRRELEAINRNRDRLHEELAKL
# Method in brief: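 ADP-Glo luminescence read-out of ADP formed by 1.25 nM PFK from 0.1 mM ATP and 0.5 mM F6P (TEA pH 8.0, 45 min, RT). Compounds titrated; activity normalized to no-enzyme and full-enzyme controls.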
# [12] = target: Luciferin 4-monooxygenase (Photinus pyralis) (UniProt P08659); test: Biochemical firefly luciferase enzyme assay for NPC (AID 624030; active = well fitted curve in the direction sought with a large enough effect; an effect the other way counts as inactive or inconclusive;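 also: purified P. pyralis luciferase at 10 nM with luciferin and ATP substrate; 0% = DMSO and -100% = full luciferase inhibition by PTC124 control; nearly all actives have a fitted effect of over 70% in size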)
# Sequence of Luciferin 4-monooxygenase (Photinus pyralis) (P08659 whole entry, looked up): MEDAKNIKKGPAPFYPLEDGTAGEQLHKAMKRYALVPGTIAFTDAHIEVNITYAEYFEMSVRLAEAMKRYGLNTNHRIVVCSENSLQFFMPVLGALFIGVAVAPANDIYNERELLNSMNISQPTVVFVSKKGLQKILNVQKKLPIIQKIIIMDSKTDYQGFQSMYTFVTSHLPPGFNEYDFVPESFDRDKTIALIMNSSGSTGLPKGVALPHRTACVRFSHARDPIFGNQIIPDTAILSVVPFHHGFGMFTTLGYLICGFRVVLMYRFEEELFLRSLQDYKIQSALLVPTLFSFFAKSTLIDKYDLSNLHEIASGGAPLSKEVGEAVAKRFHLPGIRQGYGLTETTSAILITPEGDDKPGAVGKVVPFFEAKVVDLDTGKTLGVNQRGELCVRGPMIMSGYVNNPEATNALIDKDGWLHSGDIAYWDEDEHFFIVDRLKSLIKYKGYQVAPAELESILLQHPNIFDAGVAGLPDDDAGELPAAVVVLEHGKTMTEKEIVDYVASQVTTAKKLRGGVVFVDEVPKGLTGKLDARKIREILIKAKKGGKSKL
# Method in brief: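 Direct inhibition of firefly luciferase enzyme (10 nM final, 50 mM Tris Acetate) assessed by luminescence within 5 minutes. Percent activity scaled between DMSO and PTC124 positive control, with concentration-effect curves classified by fit quality and response.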
# [13] = qHTS profiling for inhibitors of Plasmodium falciparum proliferation (AID 504749; active = well fitted curve in the direction sought with a large enough effect; an effect the other way counts as inactive or inconclusive;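 also: 0% = DMSO vehicle and full inhibition = artemisinin control; nearly all actives have a fitted effect of over 60% in size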); conditions: P. falciparum in erythrocytes, SYBR Green DNA, 72 h, at 12.8 µM (top of the series)
# Method in brief: (§1)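 SYBR Green fluorescence of parasite DNA, read after lysis and overnight dark incubation, measured growth over 72 h in erythrocyte culture at 0.3% parasitemia and 2.5% hematocrit. Data normalised to DMSO and 0.29 uM artemisinin, with plate-drift correction.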
# C2A = test: as above; conditions: P. falciparum in erythrocytes, SYBR Green DNA, 72 h; series mostly up to 28.7 µM
# Method in brief: as §1
# CP192 = test: as above; conditions: P. falciparum in erythrocytes, SYBR Green DNA, 72 h; series mostly up to 28.7 µM
# Method in brief: as §1
# CP211 = test: as above; conditions: P. falciparum in erythrocytes, SYBR Green DNA, 72 h; series mostly up to 28.7 µM
# Method in brief: as §1
# CP266 = test: as above; conditions: P. falciparum in erythrocytes, SYBR Green DNA, 72 h; series mostly up to 12.8 µM
# Method in brief: as §1
# CP315 = test: as above; conditions: P. falciparum in erythrocytes, SYBR Green DNA, 72 h; series mostly up to 28.7 µM
# Method in brief: as §1
# CP329 = test: as above; conditions: P. falciparum in erythrocytes, SYBR Green DNA, 72 h; series mostly up to 28.7 µM
# Method in brief: as §1
# FAB9 = test: as above; conditions: P. falciparum in erythrocytes, SYBR Green DNA, 72 h; series mostly up to 28.7 µM
# Method in brief: as §1
# [14] = measured here: cell count channel max response
# [15] = measured here: lipid channel max response
compound,measurement,setting,value
O=C(NCNC(=O)N[C@H]1C(=O)NC(=O)N1CO)N[C@H]1C(=O)NC(=O)N1CO,outcome,[1],inactive
same,"activity change, negative = inhibition",[2]; at 17.2 µM (top of the series),-14% (inactive)
same,outcome,[3],inactive
same,Potency,[4],> 20.6 µM (inactive)
same,Potency,[5],> 20.6 µM (inactive)
same,outcome,[6],inactive
same,Potency,[7],inactive
same,"activity change, negative = inhibition",[8]; at 25.7 µM (top of the series),-1.29% (inactive)
same,max response,[8]; [14],-9.3%
same,max response,[8]; [15],-8.35%
same,Potency,[9],inactive
CO[C@H]1C=C2CCN(C)[C@@H]2[C@@H]2c3cc4c(cc3C(=O)O[C@H]21)OCO4,outcome,[1],inactive
same,"activity change, negative = inhibition",[2]; at 17.2 µM (top of the series),8.91% (inactive)
same,outcome,[3],inactive
same,Potency,[4],> 20.6 µM (inactive)
same,Potency,[5],> 20.6 µM (inactive)
same,outcome,[6],inactive
same,Potency,[7],inactive
same,"activity change, negative = inhibition",[8]; at 25.7 µM (top of the series),0.781% (inactive)
same,max response,[8]; [14],-13.3%
same,max response,[8]; [15],-11.4%
same,Potency,[9],inactive
CC[C@H]1C(=O)OC[C@H]1Cc1cncn1C,outcome,[1],inactive
same,"activity change, negative = inhibition",[2]; at 38 µM (top of the series),27.4% (inactive) and 31.8% (inactive)
same,outcome,[3],inactive
same,"activity change, negative = inhibition",[8]; at 25.7 µM (top of the series),0.358% (inactive)
same,max response,[8]; [14],-8.31%
same,max response,[8]; [15],-6.45%
same,Potency,[9],inactive
C#C[C@@]1(O)CC[C@@H]2[C@@H]3CCC4=CC(=O)CC[C@@]4(C)[C@H]3CC[C@]21C,outcome,[1],inactive
same,"activity change, negative = inhibition",[2]; at 17.2 µM (top of the series),-15.1% (inactive)
same,Potency,[4],0.155 µM (active)
same,Potency,[5],> 20.6 µM (inactive)
same,outcome,[6],inactive
same,"activity change, negative = inhibition",[8]; at 25.7 µM (top of the series),-1.74% (inactive)
same,max response,[8]; [14],-8.16%
same,max response,[8]; [15],-11.2%
O=C1C(Cl)=C(Cl)C(=O)C(Cl)=C1Cl,outcome,[6],inactive
same,"activity change, negative = inhibition",[8]; at 57.5 µM (top of the series),-9.83% (inactive)
same,max response,[8]; [14],-3.14%
same,max response,[8]; [15],-11.5%
O=C(O)COc1ccc(Cl)cc1Cl,outcome,[6],inactive
same,"activity change, negative = inhibition",[8]; at 57.5 µM (top of the series),-1.59% (inactive)
same,max response,[8]; [14],-3.68%
same,max response,[8]; [15],-7.52%
same,Potency,[9],inactive
C[C@@H]1O[C@H](O[C@@H]2C=C3CC[C@H]4[C@@H](CC[C@]5(C)[C@@H](c6ccc(=O)oc6)CC[C@]45O)[C@@]3(C)CC2)[C@@H](O)[C@H](O)[C@@H]1O,Potency,[10],inactive
same,"activity change, negative = inhibition",[2]; at 17.2 µM (top of the series),-39.6% (active)
same,Potency,[4],> 20.6 µM (inactive)
same,Potency,[5],> 20.6 µM (inactive)
same,outcome,[6],inactive
same,"activity change, negative = inhibition",[8]; at 25.7 µM (top of the series),-8.45% (inactive)
same,max response,[8]; [14],-11.6%
same,max response,[8]; [15],-25.4%
same,Potency,[11],inactive
same,Potency,[9],inactive
same,Potency,[12],inactive
same,"activity, negative = inhibition",[13]; parasite line A,-2.59% (inactive)
same,"activity, negative = inhibition",[13]; parasite line B,-11.4% (inactive)
same,Potency,C2A,inactive
same,Potency,CP192,inactive
same,Potency,CP211,inactive
same,Potency,CP266,inactive
same,Potency,CP315,inactive
same,Potency,CP329,inactive
same,Potency,FAB9,inactive
CCNc1nc(Cl)nc(NC(C)C)n1,outcome,[6],inactive
same,"activity change, negative = inhibition",[8]; at 57.5 µM (top of the series),7.77% (inactive)
same,max response,[8]; [14],2.72%
same,max response,[8]; [15],11.1%
same,Potency,[9],inactive
CCCCCCCCCc1ccc(O)cc1,outcome,[6],inactive
same,"activity change, negative = inhibition",[8]; at 57.5 µM (top of the series),4.47% (inactive)
same,max response,[8]; [14],4.78%
same,max response,[8]; [15],11%
C[N+]1=Cc2cc3c(cc2CC1)OCO3,Potency,[10],inactive
same,Potency,[4],> 46 µM (inactive)
same,Potency,[5],> 46 µM (inactive)
same,outcome,[6],inactive
same,Potency,[7],inactive
same,"activity change, negative = inhibition",[8]; at 57.5 µM (top of the series),4.74% (inactive)
same,max response,[8]; [14],15.4%
same,max response,[8]; [15],22.1%
